Screens as filed in PubChem.
In the library only some 4.1% were active in any assay of this set; here they are far more common.
697 NFkB inh: lowers PMA/ionomycin-induced NF-kB signal in 697 B cells; 330,000 tested, 0.33% active; inhibition, % at 4 µM; 697 B-cell NF-kB luciferase reporter, 16 h; in the data active = inhibition above about 35%
aSyn 5UTR inh: 5' untranslated region of α-synuclein, MLPCN primary screen; alpha-synuclein 5'UTR reporter, inhibitor activity; inhibition, % (tested at 7.5 µM); 300,000 tested, 0.82% active; in the data active = inhibition above about 60%;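 note: H4 neuroglioblastoma cells stably carrying SNCA 5'UTR luciferase fusion; 0% = DMSO wells and 100% = positive control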
KLF5 inhibitor: suppresses KLF5 promoter-driven expression; DLD-1 KLF5 promoter-luciferase reporter, luminescence; inhibition, % at 5 µM; 290,000 tested, 0.23% active;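 active = inhibition above a per-plate limit of that plate's mean compound inhibition plus 3 SD, cut at about 60% in these data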;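 note: 0% = DMSO wells and 100% = LY294002 at 200 µM; higher means less KLF5 promoter-driven luciferase light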
Jurkat NFkB inh: lowers PMA/ionomycin-induced NF-kB signal in Jurkat cells | inhibition, % at 4 µM | 330,000 tested, 0.53% active | PMA/ionomycin-induced NF-kB luciferase reporter, luminescence | AID 435003; in the data active = inhibition above about 50%
Mdm2 MdmX PPI: inhibitors of human Mdm2/MdmX interaction | 330,000 tested, 3% active | inhibition, % at 8 µM | O15151+Q00987 | SaOS-2 split-luciferase Mdm2/MdmX complementation, luminescence;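 active = inhibition of at least 50% at 8 µM in the primary screen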
Gli-Sufu antag: blocks Gli-Sufu signaling in a luciferase reporter; 340,000 tested, 0.74% active; inhibition, % at 5 µM; Sufu-KO-LIGHT fibroblasts, Gli luciferase reporter luminescence; AID 588413;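 active = inhibition above about 55%, limit read from the data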;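 note: 0% = DMSO-treated cells and 100% = wells with medium but no cells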
Mdm2 MdmX conf: confirmation of human Mdm2/MdmX interaction inhibitors | shares compounds with Mdm2 MdmX PPI | Mdm2-MdmX binding, luminescent assay | inhibition, % at 8 µM | 10,000 tested, 55% active; in the data active = inhibition above about 40%
FLuc counter: full-length luciferase inhibition in Mdm2/MdmX counter-screen. inhibition, % at 8 µM. shares compounds with Mdm2 MdmX PPI. 6,200 tested, 77% active. SaOS-2 full-length luciferase counterscreen, luminescence;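 active = mean inhibition at 8 µM reaching about 37%, which flags the compound as non-specific, limit read from the data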;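 note: p53-null SaOS-2 cells with luciferase driven by a doxycycline-inducible promoter; compound on cells about two nights before reading with doxycycline added after day one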
Numbers without * were called inactive; nt = no result shown; + = active, no number.

SMILES	697 NFkB inh	aSyn 5UTR inh	KLF5 inhibitor	Jurkat NFkB inh	Mdm2 MdmX PPI	Gli-Sufu antag	Mdm2 MdmX conf	FLuc counter
CN(C)c1ccc(C(=O)N/N=C/c2cc(Br)cc(Br)c2O)cc1	-25	28	-13	13	80*	3	86*	54*
O=C(N/N=C/c1sc(N2CCOCC2)nc1-c1ccccc1)c1cccc(S(=O)(=O)N2CCOCC2)c1	-4	87*	-3	11	76*	0	70*	43*
CC(C)c1ccc(Nc2nnc(SC3CCOC3=O)s2)cc1 (centres undefined)	-11	-1	-13	1	52*	-5	-3	nt
CCOc1ccc(C(=O)NC(=S)Nc2ccccn2)cc1[N+](=O)[O-]	-34	-104	3	-44	88*	-23	-14	nt
CC(C)CNC(=S)N1CCC(C(=O)c2ccc3c(c2)OCCO3)CC1	-6	-11	7	13	22	-2	nt	nt
COc1ccc(C2Cc3ccccc3C(=O)O2)cc1 (centres undefined)	-10	-25	-8	-4	-12	-10	nt	nt
Cc1nn2c(NCc3ccccn3)cc(C(C)(C)C)nc2c1-c1ccccc1	-15	23	-11	-19	62*	-6	20	nt
CCOC(=O)/C(=C/c1ccco1)NC(=O)c1ccc(Br)o1	2	1	21	-6	18	0	nt	nt
Nc1ncnc2c1ncn2CCOc1ccccc1	-54	-8	-36	9	59*	-5	7	nt
COc1ccccc1C(=O)Nc1nc2ccc(S(C)(=O)=O)cc2s1	-7	-118	-75	-50	53*	-39	-6	nt
O=Cc1[nH]c2ccccc2c1N(C(=O)CCl)c1ccc([N+](=O)[O-])cc1	-12	84*	-7	6	97*	4	94*	25
COc1ccc(OCCNC(=S)Nc2cccc3ccccc23)cc1	5	-8	-39	-2	-11	1	nt	nt
COCCn1c(=NC(=O)c2ccc(S(=O)(=O)N3CCc4ccccc4C3)cc2)sc2cc(OC)ccc21	4	26	4	3	69*	7	14	nt
Cc1csc2c(N3CCN(S(=O)(=O)c4ccc(Cl)cc4)CC3)ncnc12	2	-6	-23	12	-2	8	nt	nt
COc1ccc2c(c1)OC[C@H]1[C@H]2N2C(=O)c3ccccc3NC(=O)[C@@]2(C)[C@H]1c1ccccc1	6	nt	nt	9	50*	-9	36	54*
Oc1ccccc1/C=N/Nc1cc(N2CCCC2)nc(N2CCCC2)n1	-27	2	-27	8	50	0	30	nt
COC(=O)[C@@]1(C)[C@H]2C(=O)N(Cc3ccccc3)C(=O)[C@H]2[C@H]2CN=C(SCc3ccc(Cl)cc3)N21	-15	nt	nt	nt	97*	4	100*	56*
O=C(NCCc1ccccc1)C1CCC(CNc2nc(=S)[nH]c3ccccc23)CC1 (centres undefined)	-26	34	-3	-4	96*	5	6	nt
CCc1cccc(CC)c1NC(=S)N(CCN(C)C)C(C)c1cccnc1 (centres undefined)	12	-21	16	9	10	12	nt	nt
O=C(COc1ccc(Br)cc1)Nc1ccc(N2CCOCC2)cc1N1CCOCC1	-32	nt	nt	33	82*	-3	8	nt
O=C(c1ccc([N+](=O)[O-])o1)N1CCN(Cc2ccccc2)CC1	4	-14	-6	-16	3	-5	nt	nt
Cc1cccc(C)c1NC(=O)Cn1nnc(-c2ccc(N3CCOCC3)cc2)n1	-11	-23	6	-14	70*	-12	20	nt
c1ccc(-c2ccccc2OCCCCn2ccnc2)cc1	-8	10	-12	-1	3	22	nt	nt
COc1cc(-c2ccc3oc(-c4ccsc4)cc(=O)c3c2)cc(OC)c1OC	3	nt	nt	-2	73*	30	10	nt
CCCOc1ccc(/C=N/Nc2cccc([N+](=O)[O-])c2)c(O)c1	-47	-164	-39	-65	77*	-59	-13	nt
SMILES	697 NFkB inh	aSyn 5UTR inh	KLF5 inhibitor	Jurkat NFkB inh	Mdm2 MdmX PPI	Gli-Sufu antag	Mdm2 MdmX conf	FLuc counter
CCc1cccc2c(C(=O)CN3C(=O)N(C)C4(CCCCC4)C3=O)c[nH]c12	-28	nt	nt	22	52*	2	24	nt
Cc1c(CN2CCC(CO)(Cc3cccc(C(F)(F)F)c3)CC2)c2ccccc2n1C	15	4	-31	1	68*	24	42*	71*
O=c1cc(-c2ccc(O)cc2)oc2ccc3ccccc3c12	-34	nt	nt	12	68*	4	66*	75*
Cc1ccc(N2CC(C(=O)Nc3nccs3)CC2=O)cc1Cl (centres undefined)	12	7	-8	14	84*	-100	69*	+
O=C(Nc1ccccc1Br)C1CC(=O)N(c2ccc3c4c(cccc24)CC3)C1 (centres undefined)	-5	-12	-22	48	50*	10	57*	65*
CN(C)c1ccc(/C=N/NC(=O)c2ccc(NC(=O)c3ccccc3)cc2)cc1	0	-8	-25	8	57*	0	11	nt
Cn1nc(Cc2cccc3ccccc23)c(C#N)c1N	14	5	nt	12	21	-22	nt	nt
Cc1nnc(NC(=O)c2nc(S(=O)(=O)Cc3ccccc3)ncc2Cl)s1	-63	-23	5	3	85*	16	16	nt
O=C(/C=C/c1ccccc1[N+](=O)[O-])c1ccccc1Br	-6	-79	-46	-9	72*	-11	6	nt
O=C(CCl)N(CCCNC(=O)C(F)(F)F)c1ccc([N+](=O)[O-])cc1	26	-12	-19	18	93*	6	72*	38*
CCCCC1CCC(C(=O)N(CCCC)c2c(N)n(CCCC)c(=O)[nH]c2=O)CC1 (centres undefined)	-15	6	-10	12	99*	0	28	nt
O=C(CN1C(=O)c2ccccc2S1(=O)=O)c1ccc(O)c(O)c1	17	64*	2	21	56*	29	55*	74*
Cc1cc(N)n(-c2ccccn2)n1	-4	-29	-11	-12	23	5	nt	nt
Cc1ccc(NC(=O)NNC(=O)c2snnc2C)cc1	-15	-17	-36	-14	3	-3	nt	nt
CCOC(=O)/C=c1\s/c(=C\c2ccc(-c3ccccc3)cc2)c(=O)n1CC(=O)NCc1ccc2c(c1)OCO2	-7	13	-27	7	84*	-6	9	nt
CCOC(=O)c1cc(NC(=O)c2ccc(C)cc2)c(=O)oc1-c1ccccc1	9	12	6	8	-3	8	nt	nt
